This is a sample that favours compounds with a hit; in the whole collection about 21% have one here.
AMA1 RON2 block: qHTS for Inhibitors of AMA1-RON; Towards Development of Antimalarial Drug Lead: Primary Screen | Plasmodium falciparum AMA1 (3D7) - RON2 peptide interaction | AlphaScreen AMA1-biotinylated RON2 peptide binding | Potency, µM (top dose mostly 58.2 µM), for the others: top-dose activity change, negative = inhibition, usual class: inhibitors | 360,000 compounds, 0.2% hits;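 further: potency means the concentration at half of the fitted maximal effect; 0% = vehicle wells and -100% = peptide control; nearly all actives have a fitted effect of over 45% in size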
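AMA1 (3D7) with his tag at 25 nM final met compounds first, then biotinylated RON2 peptide at 25 nM; detection used donor plus acceptor beads, 10 µg/mL apiece, read by AlphaScreen after 30 min at room temperature.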
HCV inhibitor: qHTS Assay for Inhibitors of Hepatitis C Virus (HCV) | Huh7.5.1 HCVcc-Cre infection, luciferase reporter, 44 h | Potency, µM (series often up to 41.8 µM), inactives show top-dose activity change, negative = inhibition, most hits filed as inhibitors | 340,000 compounds, 3.4% hits | AID 651820, 2012; further: potency means the concentration at half of the fitted maximal effect; on the % scale 0 is the no-effect control and ±100 the full control effect
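Infectious HCVcc-Cre (~0.5 moi) was added to cells just after compound, with cells seeded 4 h earlier at 1,000 per well. Luciferase activity after 44 h culture reported infection; substrate was incubated 15 min at room temperature before reading.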
Pf growth 48h: Primary qHTS for delayed death inhibitors of the malarial parasite plastid, 48 hour incubation | P. falciparum luciferase growth in erythrocytes, 48 h | Potency, µM (titrated, usually from 28.7 µM), inactives show at the top dose activity change, negative = inhibition, usual class: inhibitors | 310,000 compounds, 5.9% hits; further: potency means the concentration at half of the fitted maximal effect; on the % scale 0 is the no-effect control and ±100 the full control effect
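Firefly luciferase activity from engineered P. falciparum reports growth; inhibitors lower the luminescent signal. Cultures contained 2% hematocrit erythrocytes at 0.1% final parasitemia.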
Shiga inhibitor: A qHTS for Small Molecule Inhibitors of Shiga Toxin | inhibition, % at 38.7 µM | 290,000 compounds, 9.2% hits | Vero cells, Shiga toxin protein synthesis inhibition reporter; in the data active means inhibition mostly above about 28%, no sharp cut-off; inactive means mostly below about 43%; further: 0% is about no effect
Pf growth 96h: Primary qHTS for delayed death inhibitors of the malarial parasite plastid, 96 hour incubation; P. falciparum luciferase reporter growth, 96 h; 320,000 compounds, 6.9% hits; Potency, µM (titrated, usually from 28.7 µM), without a hit: at the highest dose activity change, negative = inhibition, actives largely listed as inhibitors; further: potency means the concentration at half of the fitted maximal effect; on the % scale 0 is the no-effect control and ±100 the full control effect
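P. falciparum expressing integrated firefly luciferase, in erythrocytes at 2% hematocrit, 0.05% parasitemia, incubated with compounds 96 h at 37 C, 5% CO2. Growth inhibition read as loss of luminescence; two-generation exposure targets delayed-death apicoplast inhibitors.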
CHX counter: Cycloheximide Counterscreen for Small Molecule Inhibitors of Shiga Toxin | 300,000 compounds, 12% hits | max response, % | cell reporter, cycloheximide protein synthesis inhibition counterscreen; in the data active means max response mostly above about 13%, no sharp cut-off; inactive means mostly below about 14%; further: read at 38.3 µM for the half of the compounds with a filed dose; 0% is about no effect
Numbers without * were called inactive; ? = inconclusive; nt = no result given; [ ] = dose if it differs, or a comment. Unless noted, the call rests on the fitted dose curve; in most records, active means well fitted curve in the direction sought with a large enough effect; inconclusive means small, poorly fitted or top-dose-only effect, or another doubt; inactive means no such curve, though single readings can be large; an effect the other way counts as inactive or inconclusive.

SMILES	AMA1 RON2 block	HCV inhibitor	Pf growth 48h	Shiga inhibitor	Pf growth 96h	CHX counter
Cc1cc(=O)oc(C)c1C(=O)NCCCN1CCN(c2ccc(F)cc2)CC1	10%	-8%	?	-17	0.74µM*	-1
NC(=O)c1c(NC(=O)c2cccnc2)sc2c1CCCCC2	4%	0%	164%	nt	38%	3
O=C(NCCc1csc(-c2cccnc2)n1)c1cccc(Cl)c1	-14%	-29%	-16%	41	-9%	10
CCC1(c2ccccc2)NC(=O)N(CC(=O)Nc2cc(S(=O)(=O)N3CCOCC3)ccc2OC(C)C)C1=O (centres undefined)	0%	?	12µM*	nt	?	nt
COc1ccc(/C=N/NC(=O)C2C3CCCCC32)cc1OC (centres undefined)	6%	11%	-12%	6	3%	13
O=C(CSc1nc2ccccc2c(=O)n1Cc1ccco1)c1ccccc1	4%	?	-19%	52	0%	24*
COC(=O)Cn1ncn2c(cc3oc(C)cc32)c1=O	2%	13%	121%	76*	22%	40*
Cc1cc(Cl)c(S(=O)(=O)N2CCCC2)cc1OCC(=O)NC1CCCCC1	18%	?	nt	-13	0.083µM*	-3
CC(C)Oc1ccc(C2c3c(oc4ccccc4c3=O)C(=O)N2CCCN2CCOCC2)cc1 (centres undefined)	3%	-6%	?	54*	?	17*
CC(=O)c1c(C)nc(Nc2nc(C)c3cc(C)ccc3n2)nc1C	0%	-3%	4%	56*	11%	18
CC[C@H](C)C(=O)O[C@H]1CCC=C2C=C[C@H](C)[C@H](CC[C@@H]3C[C@@H](O)CC(=O)O3)[C@H]21	4%	0.56µM*	?	-17	5%	-12
COc1cccc(/C=C/C(=O)c2ccc(NS(=O)(=O)c3ccc(C)cc3)cc2)c1	-12%[11.6 µM]	?	-28%	-14	?	-2
CC(C)(C)N1CC(c2nc3ccccc3n2Cc2ccc(Cl)cc2)CC1=O (centres undefined)	26%	11%	?	-15	nt	-5
CC(C)[C@H](NC(=O)NC1CCCC1)C(=O)O	-5%	4%	3%	-11	nt	-1
COc1ccc(C(=O)NCCc2cn3ccccc3n2)cc1	-12%	-10%	23%	43*	-17%	18
COc1ccc(N=CC=C2OC(C)(C)C(C)(C)O2)cc1OC	-9%	-10%	-22%	24	-27%	9
COCC1CCN(C(=O)CCc2nnc(CCCCc3ccccc3)o2)CC1	12%	4%	5%	7	?	-2
O=C(Nc1ccccc1)ON=C1CCCC1	15%	12%	8.3µM*	39	?	23*
C[C@H]1CN([C@@H](C)CO)C(=O)c2cc(Br)cnc2O[C@H]1CN(C)S(=O)(=O)c1ccccc1F	-1%	nt	nt	nt	nt	nt
O=C(Cc1cccc2ccccc12)Nc1c(F)cccc1F	4%	5%	22%	58*	37%	18*
CCOC(=O)c1ccc(S(=O)(=O)NC2CCC(C)CC2)cc1 (centres undefined)	10%	?	31%	nt	39%	nt
COC(=O)c1ccccc1NC(=O)Nc1cccs1	-16%	7%	0%	-3	0%	-3
CC(C)(O)C#Cc1ccc(CN2CCC(n3nccc3NC(=O)C3CC3)CC2)cc1	13%	5%	-8%	-8	?	8
Cc1cccc(OCC(O)CN2CCNCC2)c1 (centres undefined)	10%	26%	7%	-21	103%	-1
COc1ccc(N=Nc2nc3cc(Br)c(Br)cc3n2C)c(OC)c1	?	?	10µM*	35*	?	34*
SMILES	AMA1 RON2 block	HCV inhibitor	Pf growth 48h	Shiga inhibitor	Pf growth 96h	CHX counter
CCc1ccc(CCC(=O)Nc2ccc(C(=O)O)cc2)o1	2%	12%	17%	-7	?	-5
Nc1ccc(Oc2ccc3c(c2)C(=O)NC3=O)cc1	3%	3%	10%	nt	?	2
CCOC(=O)c1csc(-c2ccc3c(c2)CCO3)n1	9%	-2%	274%	59*	112%	41*
O=C(CNC(=O)c1ccc(Br)cc1)c1ccc(Br)cc1	28%	6%	26%	27	?	1
Cc1ccc(NC(=S)N2CCC(NC(=O)c3ccc(F)cc3)CC2)cc1	3%	9%	2%	29	?	-4
O=[N+]([O-])c1ccc(O)c(C=NNc2ccc(S(=O)(=O)O)cc2)c1	10%	0%	nt	nt	nt	nt
COC(=O)CSc1nc(C)cc(N2CCOCC2)n1	7%	11%	13%	53*	61%	27
Nc1nc(CN2CCN(Cc3ccccc3)CC2)nc(N2CCCc3ccccc32)n1	8%	-4%	?	-17	-3%	-3
CCc1cccc(OCC(=O)Nc2cc(Cl)ccc2-n2cncn2)c1	14%	-28%	13µM*	nt	?	nt
CC(C)CSC1=NSC2=NC(=O)/C(=C\c3ccccc3)C(=N)N12	58%	?	337%	77*	?	38*
CC1Cc2nc(SCC(=O)Nc3ccc(F)cc3F)n(C)c(=O)c2S1 (centres undefined)	-5%	-10%	6.6µM*	-13	?	6
Fc1c(F)c(-n2nnc3ccccc32)c(F)c(F)c1Cl	7%	?	7%	-22	32%	-6
Nc1ncnn1Cc1ccccc1	-13%	nt	nt	nt	nt	nt
COCC(=O)Nc1cc([N+](=O)[O-])ccc1OC	8%	-13%	1%	5	87%	-3
CC(C)(C)c1nc2c(s1)CCc1onc(-c3ccc(Cl)cc3)c1-2	0%	2%	6%	nt	?	nt
CCCCCCC(=O)N(O)C1CC(=O)N(c2ccc(Cl)cc2)C1=O (centres undefined)	-14%	-5%	4.1µM*	1	10µM*	-2
COc1cccc(-c2nn(Cc3ccccc3)cc2CO)c1	-5%	-4%	40%	90*	71%	45*
CCOc1cc(NCc2ccccc2)c2ncn(C(C)C)c2c1	25µM*	2.5µM*	nt	nt	nt	nt
COc1ccc(OCC(O)Cn2c(=N)n(Cc3ccccc3)c3ccccc32)cc1 (centres undefined)	13%	10µM*	?	-16	?	-3

Source: PubChem BioAssay
